# Data taken from the supplement of paper PMC8728848.
# The sample as a whole holds a higher share of the strongest signals than the screen did.
# Legend:
# Assay in all cases: glycan array binding signal (z-score within array); higher = stronger binding
# Conditions in all cases: glycan notation: IUPAC condensed, linker removed
# [1] = molecular target: Gal(b1-4)GlcNAc(b1-3)Gal(b1-4)GlcNAc(b1-3)Gal(b1-4)GlcNAc(b1-3)Gal(b1-4)GlcNAc(b1-2)Man(a1-3)[Gal(b1-4)GlcNAc(b1-3)Gal(b1-4)GlcNAc(b1-3)Gal(b1-4)GlcNAc(b1-3)Gal(b1-4)GlcNAc(b1-2)Man(a1-6)]Man(b1-4)GlcNAc(b1-4)[Fuc(a1-6)]GlcNAc
# Procedure, shortened: (§1)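 The binding signal is a Z-score computed within each array and averaged over linkers. Arrays of the same protein sequence at different concentrations or buffers were also averaged together. Data originate from 3228 arrays in the Consortium for Functional Glycomics database, kept only where the protein sequence was available.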
# [2] = molecular target: Gal(b1-4)GlcNAc(b1-3)Gal(b1-4)GlcNAc(b1-3)Gal(b1-4)GlcNAc(b1-3)Gal(b1-4)GlcNAc(b1-3)Gal(b1-4)GlcNAc(b1-2)Man(a1-3)[Gal(b1-4)GlcNAc(b1-3)Gal(b1-4)GlcNAc(b1-3)Gal(b1-4)GlcNAc(b1-3)Gal(b1-4)GlcNAc(b1-3)Gal(b1-4)GlcNAc(b1-2)Man(a1-6)]Man(b1-4)GlcNAc(b1-4)[Fuc(a1-6)]GlcNAc
# Procedure, shortened: as §1
# [3] = molecular target: Gal(b1-6)Gal
# Procedure, shortened: as §1
# [4] = molecular target: Gal3S6S(b1-4)GlcNAc6S
# Procedure, shortened: as §1
# [5] = molecular target: GalNAc(b1-3)Gal(a1-4)Gal(b1-4)GlcNAc
# Procedure, shortened: as §1
# [6] = molecular target: GlcNAc(a1-4)Gal(b1-4)GalNAc
# Procedure, shortened: as §1
# [7] = molecular target: GlcNAc(b1-2)Man(a1-3)[GlcNAc(b1-4)][GlcNAc(b1-2)Man(a1-6)]Man(b1-4)GlcNAc(b1-4)[Fuc(a1-6)]GlcNAc
# Procedure, shortened: as §1
# [8] = molecular target: GlcNAc(b1-3)Gal(b1-4)GlcNAc(b1-3)Gal(b1-4)GlcNAc(b1-2)Man(a1-3)[GlcNAc(b1-3)Gal(b1-4)GlcNAc(b1-3)Gal(b1-4)GlcNAc(b1-2)Man(a1-6)]Man(b1-4)GlcNAc(b1-4)GlcNAc
# Procedure, shortened: as §1
# [9] = molecular target: GlcNAc6S(b1-3)Gal(b1-4)GlcNAc
# Procedure, shortened: as §1
# [10] = molecular target: Man(a1-2)Man(a1-3)Man
# Procedure, shortened: as §1
# [11] = molecular target: Man(a1-2)Man(a1-3)[Man(a1-6)]Man(a1-6)[Man(a1-2)Man(a1-3)]Man(b1-4)GlcNAc(b1-4)GlcNAc
# Procedure, shortened: as §1
# [12] = molecular target: Man(a1-3)[Man(a1-6)]Man(b1-4)GlcNAc(b1-4)GlcNAc
# Procedure, shortened: as §1
# [13] = molecular target: Neu5Ac(a2-3)Gal(b1-3)GalNAc
# Procedure, shortened: as §1
# [14] = molecular target: Neu5Ac(a2-3)Gal(b1-3)GalNAc(b1-4)[Neu5Ac(a2-8)Neu5Ac(a2-3)]Gal(b1-4)Glc
# Procedure, shortened: as §1
# [15] = molecular target: Neu5Ac(a2-3)Gal(b1-3)GlcNAc(b1-3)GalNAc
# Procedure, shortened: as §1
# [16] = molecular target: Neu5Ac(a2-3)Gal(b1-4)GlcNAc(b1-3)Gal(b1-4)GlcNAc(b1-3)Gal(b1-4)GlcNAc
# Procedure, shortened: as §1
# [17] = molecular target: Neu5Ac(a2-3)Gal(b1-4)GlcNAc(b1-3)Gal(b1-4)GlcNAc(b1-3)Gal(b1-4)GlcNAc(b1-2)Man(a1-3)[Neu5Ac(a2-3)Gal(b1-4)GlcNAc(b1-3)Gal(b1-4)GlcNAc(b1-3)Gal(b1-4)GlcNAc(b1-2)Man(a1-6)]GalNAc
# Procedure, shortened: as §1
# [18] = molecular target: Neu5Ac(a2-3)Gal(b1-4)[Fuc(a1-3)]GlcNAc(b1-2)Man
# Procedure, shortened: as §1
# [19] = molecular target: Neu5Ac(a2-3)[GalNAc(b1-4)]Gal(b1-4)Glc
# Procedure, shortened: as §1
# [20] = molecular target: Neu5Ac(a2-6)Gal(b1-4)GlcNAc(b1-2)Man(a1-3)[Man(a1-6)]Man(b1-4)GlcNAc(b1-4)GlcNAc
# Procedure, shortened: as §1
# [21] = molecular target: Neu5Ac(a2-6)Gal(b1-4)GlcNAc(b1-2)[Neu5Ac(a2-6)Gal(b1-4)GlcNAc(b1-4)]Man(a1-3)[GlcNAc(b1-4)][Neu5Ac(a2-6)Gal(b1-4)GlcNAc(b1-4)Man(a1-6)]Man(b1-4)GlcNAc(b1-4)GlcNAc
# Procedure, shortened: as §1
# [22] = molecular target: Neu5Ac(a2-6)Gal(b1-4)GlcNAc(b1-3)Gal(b1-4)GlcNAc(b1-2)Man(a1-3)[Neu5Ac(a2-6)Gal(b1-4)GlcNAc(b1-3)Gal(b1-4)GlcNAc(b1-2)Man(a1-6)]GalNAc
# Procedure, shortened: as §1
# [23] = molecular target: Neu5Ac(a2-6)Gal(b1-4)GlcNAc(b1-3)[Neu5Ac(a2-6)Gal(b1-4)GlcNAc(b1-6)]GalNAc
# Procedure, shortened: as §1
# [24] = molecular target: Neu5Ac(a2-6)Gal(b1-4)GlcNAc(b1-6)[Gal(b1-3)]GalNAc
# Procedure, shortened: as §1
# [25] = molecular target: Neu5Ac(a2-6)GalNAc(b1-4)GlcNAc
# Procedure, shortened: as §1
# [26] = molecular target: Neu5Ac(a2-8)Neu5Ac(a2-3)[Gal(b1-3)GalNAc(b1-4)]Gal(b1-4)Glc
# Procedure, shortened: as §1
# [27] = molecular target: Neu5Ac(a2-8)Neu5Gc(a2-3)Gal(b1-4)GlcNAc
# Procedure, shortened: as §1
binder,measurement,setting,value
PX14367A-bth-493-35-493 (Bacteroides thetaiotaomicron) (protein) VSSDQVAVAGNAERLFNGAWYNLFEYGTTYANIGYRALQCQDDMMASDVVSRPKYGFNSSYQFNDVAIPSDGRTSFAWYLIYKTIDNCNTAISIKGDSEELRQAQGQALALRAFCYLHLVQHYQFTYLKDKDAPCVPIYTEPTTSGTKPKGKSTVAQVYQQIFDDLNLAQDYLTNYVRKGDGQKFKPNTDVVNGLMARAYLLTGQWGEAAKAAEAARKGYSLMTTTAEYEGFNNISNKEWIWGSPQTLSQSDASYNFYYLDATYVGAYSSFMADPHLMDTFVKGDIRLPLFQWMREGYLGYKKFHMRSDDTADLVLMRSAEMYLIEAEAKVRDGVALDQAVAPLNTLRTARGVGNYDVTGKTKEQVIDEILMERRRELWGEGFGITDVLRNQKAVERMALSEDMQKTEVDCWQEGGSFAKRNPLGHWFLNFPDGKAFSANSSYYLYAIPEKEINANPNL,glycan array binding signal (z-score),[1],2.51
same,glycan array binding signal (z-score),[2],6.87
same,glycan array binding signal (z-score),[3],-0.332
same,glycan array binding signal (z-score),[4],0.726
same,glycan array binding signal (z-score),[5],4.2
same,glycan array binding signal (z-score),[6],-0.551
same,glycan array binding signal (z-score),[7],-0.396
same,glycan array binding signal (z-score),[8],1.06
same,glycan array binding signal (z-score),[9],-0.213
same,glycan array binding signal (z-score),[10],0.44
same,glycan array binding signal (z-score),[11],-0.608
same,glycan array binding signal (z-score),[12],0.166
same,glycan array binding signal (z-score),[13],-0.407
same,glycan array binding signal (z-score),[14],-0.448
same,glycan array binding signal (z-score),[15],-0.042
same,glycan array binding signal (z-score),[16],-0.083
same,glycan array binding signal (z-score),[17],1.29
same,glycan array binding signal (z-score),[18],-0.443
same,glycan array binding signal (z-score),[19],-0.325
same,glycan array binding signal (z-score),[20],0.504
same,glycan array binding signal (z-score),[21],-0.361
same,glycan array binding signal (z-score),[22],6.47
same,glycan array binding signal (z-score),[23],-0.601
same,glycan array binding signal (z-score),[24],0.377
same,glycan array binding signal (z-score),[25],-0.719
same,glycan array binding signal (z-score),[26],-0.3
same,glycan array binding signal (z-score),[27],11.1
